# Measured values: PMC5540273 (PLoS ONE, 2017)
# Several values for one entry are separate records, joined by “and”; a condition that tells them apart may be missing. Identical values can stand only once. Like-named read-outs stand apart in the source and are kept apart here.
# Legend:
# [1] = tested on: HPK1; settings: concentration: 1 μM, replicates: in singlicate, n = 1
# [2] = tested on: HUNK; settings: concentration: 1 μM, replicates: in singlicate, n = 1
# [3] = tested on: ICK; settings: concentration: 1 μM, replicates: in singlicate, n = 1
# [4] = tested on: IGF1R; settings: concentration: 1 μM, replicates: in singlicate, n = 1
# [5] = tested on: T1, IKK-alpha; settings: concentration: 1 μM, replicates: in singlicate, n = 1
# T1 construct: gene CHUK
# [6] = tested on: T2, IKK-beta; settings: concentration: 1 μM, replicates: in singlicate, n = 1
# T2 construct: gene IKBKB
# [7] = tested on: T3, IKK-epsilon; settings: concentration: 1 μM, replicates: in singlicate, n = 1
# T3 construct: gene IKBKE
# [8] = tested on: INSRR; settings: concentration: 1 μM, replicates: in singlicate; n = 1
# [9] = tested on: INSR; settings: concentration: 1 μM, replicates: in singlicate; n = 1
# [10] = tested on: IRAK1; settings: concentration: 1 μM, replicates: in singlicate, n = 1
# [11] = tested on: IRAK3; settings: concentration: 1 μM, replicates: in singlicate; n = 1
# [12] = tested on: IRAK4; settings: concentration: 1 μM, replicates: in singlicate; n = 1
# [13] = tested on: ITK; settings: concentration: 1 μM, replicates: in singlicate, n = 1
# [14] = tested on: JAK1(JH1domain-catalytic); settings: concentration: 1 μM, replicates: in singlicate, n = 1
# [15] = tested on: JAK1(JH2domain-pseudokinase); settings: concentration: 1 μM, replicates: in singlicate, n = 1
# [16] = tested on: JAK2(JH1domain-catalytic); settings: concentration: 1 μM, replicates: in singlicate, n = 1
# [17] = tested on: JAK3(JH1domain-catalytic); settings: concentration: 1 μM, replicates: in singlicate; n = 1
# [18] = tested on: T4, JNK1; settings: concentration: 1 μM, replicates: in singlicate, n = 1
# T4 construct: gene MAPK8
# [19] = tested on: T5, JNK2; settings: concentration: 1 μM, replicates: in singlicate; n = 1
# T5 construct: gene MAPK9
# [20] = tested on: T6, JNK3; settings: concentration: 1 μM, replicates: in singlicate; n = 1
# T6 construct: gene MAPK10
# 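Note: KINOMEscan kinase panel screen.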
smiles,measurement,setting,value
Cl.Cl.Cl.Fc1ccc(-c2ncn(C3CCNCC3)c2-c2ccnc(Nc3ccccc3)n2)cc1 [SB-238039],%Inh,[1]; 1 µM,96.2% and 92.5%
same,%Inh,[2]; 1 µM,61% and 0%
same,%Inh,[3]; 1 µM,0% and 34%
same,%Inh,[4]; 1 µM,37% and 0%
same,%Inh,[5]; 1 µM,34% and 0%
same,%Inh,[6]; 1 µM,10% and 0%
same,%Inh,[7]; 1 µM,0% and 3%
same,%Inh,[8],0%
same,%Inh,[9],15%
same,%Inh,[10]; 1 µM,66% and 0%
same,%Inh,[11],0%
same,%Inh,[12],0%
same,%Inh,[13]; 1 µM,5% and 14%
same,%Inh,[14]; 1 µM,0% and 8%
same,%Inh,[15]; 1 µM,15% and 0%
same,%Inh,[16]; 1 µM,44% and 0%
same,%Inh,[17],0%
same,%Inh,[18]; 1 µM,97% and 96.3%
same,%Inh,[19],100%
same,%Inh,[20],99.8%
CCn1cnc2c(N)ncnc21 [GW345098],%Inh,[1],0%
same,%Inh,[2],4%
same,%Inh,[3],0%
same,%Inh,[4],3%
same,%Inh,[5],0%
same,%Inh,[6],4%
same,%Inh,[7],0%
same,%Inh,[8],0%
same,%Inh,[9],10%
same,%Inh,[10],0%
same,%Inh,[11],10%
same,%Inh,[12],0%
same,%Inh,[13],16%
same,%Inh,[14],10%
same,%Inh,[15],19%
same,%Inh,[16],7%
same,%Inh,[17],17%
same,%Inh,[18],16%
same,%Inh,[19],0%
same,%Inh,[20],0%
COCCNC(=O)c1ccc(-c2cc(C(=O)NC3CC3)cc(F)c2C)cc1 [GW868318],%Inh,[1],4%
same,%Inh,[2],7%
same,%Inh,[3],40%
same,%Inh,[4],3%
same,%Inh,[5],36%
same,%Inh,[6],29%
same,%Inh,[7],4%
same,%Inh,[8],19%
same,%Inh,[9],10%
same,%Inh,[10],37%
same,%Inh,[11],23%
same,%Inh,[12],13%
same,%Inh,[13],8%
same,%Inh,[14],0%
same,%Inh,[15],16%
same,%Inh,[16],44%
same,%Inh,[17],0%
same,%Inh,[18],38%
same,%Inh,[19],49%
same,%Inh,[20],19%
Fc1ccc(-c2ncn(CCCN3CCOCC3)c2-c2cccnc2)cc1 [SB-211743],%Inh,[1],0%
same,%Inh,[2],44%
same,%Inh,[3],0%
same,%Inh,[4],0%
same,%Inh,[5],0%
same,%Inh,[6],0%
same,%Inh,[7],6%
same,%Inh,[8],8%
same,%Inh,[9],4%
same,%Inh,[10],0%
same,%Inh,[11],64%
same,%Inh,[12],0%
same,%Inh,[13],0%
same,%Inh,[14],20%
same,%Inh,[15],38%
same,%Inh,[16],21%
same,%Inh,[17],0%
same,%Inh,[18],26%
same,%Inh,[19],0%
same,%Inh,[20],0%
O=C(NCCNc1ccnc(Nc2ccc(F)cc2)n1)Nc1ccccc1F [GSK1379880],%Inh,[1],33%
same,%Inh,[2],0%
same,%Inh,[3],0%
same,%Inh,[4],0%
same,%Inh,[5],0%
same,%Inh,[6],0%
same,%Inh,[7],0%
same,%Inh,[8],0%
same,%Inh,[9],0%
same,%Inh,[10],15%
same,%Inh,[11],0%
same,%Inh,[12],11%
same,%Inh,[13],30%
same,%Inh,[14],23%
same,%Inh,[15],0%
same,%Inh,[16],11%
same,%Inh,[17],0%
same,%Inh,[18],32%
same,%Inh,[19],19%
same,%Inh,[20],11%
COc1ccc(Nc2ncc(C#N)c(Nc3ccccc3C(N)=O)n2)cc1N1CCN(C)CC1.Cl [GSK1558669],%Inh,[1],96.4%
same,%Inh,[2],0%
same,%Inh,[3],97.6%
same,%Inh,[4],99.6%
same,%Inh,[5],97.8%
same,%Inh,[6],88%
same,%Inh,[7],93.8%
same,%Inh,[8],100%
same,%Inh,[9],99.9%
same,%Inh,[10],99.8%
same,%Inh,[11],100%
same,%Inh,[12],99.4%
same,%Inh,[13],99.8%
same,%Inh,[14],0%
same,%Inh,[15],99.9%
same,%Inh,[16],99.1%
same,%Inh,[17],98.8%
same,%Inh,[18],99.5%
same,%Inh,[19],100%
same,%Inh,[20],99.9%
Cc1ccc(NC(=O)c2ccnc(N3CCN(C)CC3)c2)cc1-c1ccc(C(=O)NCC2CC2)cc1 [GW775604],%Inh,[1],0%
same,%Inh,[2],34%
same,%Inh,[3],0%
same,%Inh,[4],0%
same,%Inh,[5],0%
same,%Inh,[6],0%
same,%Inh,[7],0%
same,%Inh,[8],0%
same,%Inh,[9],0%
same,%Inh,[10],0%
same,%Inh,[11],0%
same,%Inh,[12],0%
same,%Inh,[13],0%
same,%Inh,[14],0%
same,%Inh,[15],27%
same,%Inh,[16],2%
same,%Inh,[17],0%
same,%Inh,[18],0%
same,%Inh,[19],0%
same,%Inh,[20],0%
N#Cc1ccc(-c2cc(-c3c[nH]nc3-c3ccccn3)ccn2)cc1 [GW693028],%Inh,[1],38%
same,%Inh,[2],0%
same,%Inh,[3],11%
same,%Inh,[4],22%
same,%Inh,[5],25%
same,%Inh,[6],19%
same,%Inh,[7],0%
same,%Inh,[8],0%
same,%Inh,[9],1%
same,%Inh,[10],39%
same,%Inh,[11],0%
same,%Inh,[12],22%
same,%Inh,[13],9%
same,%Inh,[14],22%
same,%Inh,[15],0%
same,%Inh,[16],9%
same,%Inh,[17],0%
same,%Inh,[18],34%
same,%Inh,[19],59%
same,%Inh,[20],69%
Cl.Nc1ncnc2occ(-c3ccc(NC(=O)Nc4cc(C(F)(F)F)ccc4F)cc3)c12 [SB-707548],%Inh,[1],85%
same,%Inh,[2],15%
same,%Inh,[3],5%
same,%Inh,[4],5%
same,%Inh,[5],86%
same,%Inh,[6],35%
same,%Inh,[7],63%
same,%Inh,[8],0%
same,%Inh,[9],23%
same,%Inh,[10],35%
same,%Inh,[11],0%
same,%Inh,[12],3%
same,%Inh,[13],9%
same,%Inh,[14],50%
same,%Inh,[15],7%
same,%Inh,[16],59%
same,%Inh,[17],23%
same,%Inh,[18],9%
same,%Inh,[19],94.9%
same,%Inh,[20],12%
O=C1Cc2cc(Nc3nc(NCc4cccc(S(=O)(=O)C(F)(F)F)c4)ncc3C(F)(F)F)ccc2N1,%Inh,[1],0%
same,%Inh,[2],8%
same,%Inh,[3],0%
same,%Inh,[4],0%
same,%Inh,[5],20%
same,%Inh,[6],8%
same,%Inh,[7],0%
same,%Inh,[8],0%
same,%Inh,[9],0%
same,%Inh,[10],14%
same,%Inh,[11],0%
same,%Inh,[12],22%
same,%Inh,[13],0%
same,%Inh,[14],28%
same,%Inh,[15],0%
same,%Inh,[16],7%
same,%Inh,[17],7%
same,%Inh,[18],9%
same,%Inh,[19],0%
same,%Inh,[20],0%
